Screens deposited in PubChem by National Center for Advancing Translational Sciences (NCATS).
Luc counter: blocks Kinase-Glo luciferase, a counter-screen artifact | actives 0.28% (n = 200,000) | Kinase-Glo luciferase, ATP luminescence, 8 min | Potency, µM (top dose mostly 38.3 µM), for inactives: at the highest dose activity change, negative = inhibition, actives largely listed as inhibitors | AID 1379; also: nearly all actives have a fitted effect of over 60% in size
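Luminescence was the read-out, taken after 8-minute incubation at ambient temperature. Luciferase turned over luciferin with 10 uM ATP in imidazole pH 7.2 buffer containing KCl, MgCl2, Tween 20 and BSA.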
RORg inh: inhibitors of mouse ROR gamma transcriptional activity; actives 5.4% (n = 310,000); P51450; AID 2551; Drosophila S2 Gal4-RORgamma UAS-luciferase reporter, 20 h; Potency, µM (titrated, usually from 53.6 µM), for the others: at the highest dose activity change, negative = inhibition, hits mostly inhibitors; also: nearly all actives have a fitted effect of over 60% in size
Target sequence (P51450 whole entry, looked up, the tested form may be a part): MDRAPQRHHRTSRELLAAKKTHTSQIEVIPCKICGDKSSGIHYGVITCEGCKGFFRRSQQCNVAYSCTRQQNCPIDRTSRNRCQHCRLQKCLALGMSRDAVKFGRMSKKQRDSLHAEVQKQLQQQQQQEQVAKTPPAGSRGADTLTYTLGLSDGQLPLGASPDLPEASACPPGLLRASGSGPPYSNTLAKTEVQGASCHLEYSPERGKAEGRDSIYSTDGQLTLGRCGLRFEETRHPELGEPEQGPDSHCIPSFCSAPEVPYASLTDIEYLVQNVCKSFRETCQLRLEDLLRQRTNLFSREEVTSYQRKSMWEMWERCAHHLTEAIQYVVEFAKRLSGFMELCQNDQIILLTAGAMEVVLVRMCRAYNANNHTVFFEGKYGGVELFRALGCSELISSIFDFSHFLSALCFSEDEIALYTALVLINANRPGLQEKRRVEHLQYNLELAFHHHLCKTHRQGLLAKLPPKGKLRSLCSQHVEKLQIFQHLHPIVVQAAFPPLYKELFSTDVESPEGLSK
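Luminescence from a UAS-regulated Photinus luciferase reporter in stably transfected Drosophila Schneider cells is measured; decreased signal marks ROR gamma inhibition. Fusion expression is induced by 700 uM copper sulfate for 20 hr.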
Gal4-VP16 FLuc: Gal4-VP16 reporter inhibition counter-screen. Drosophila S2 Gal4-VP16 UAS-luciferase, luminescence, 20 h. Potency, µM (series often up to 53.6 µM), without a hit: at the top dose activity, negative = inhibition, usual class: inhibitors. actives 3.5% (n = 310,000). AID 2546;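 also: Gal4-VP16 expression switched on by copper sulfate through the metallothionein promoter; nearly all actives have a fitted effect of over 50% in size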
Active calls of the source: *; u = inconclusive; x = not tested or not shown; [ ] = another dose, or the depositor's remark. Compounds with a hit are over-represented: about 6.4% of the library has one in this group of screens. Calls follow the shape of the dose curve; as a rule, active = well fitted curve in the direction sought with a large enough effect; inconclusive = small, poorly fitted or top-dose-only effect, or another doubt; inactive = no such curve, though single readings can be large; an effect the other way counts as inactive or inconclusive. % is scaled to controls: 0 for no effect and ±100 for the full control effect; potency is read from the fitted curve at half-maximal effect.

SMILES	Luc counter	RORg inh	Gal4-VP16 FLuc
CCn1cc(CNC(=S)Nc2cccc(Cl)c2C)cn1	2.8%	-39.9%	1.7%
N#CC1=C(Nc2ccccc2Cl)SC(c2ccccc2O)NC1=O (stereo not drawn)	x	12.6µM*	u
O=C(CN1C(=O)C2CC=CCC2C1=O)Nc1nc2ccccc2s1 (stereo not drawn)	3.2%	u	-2.8%
CS(=O)(=O)c1ncc(Cl)c(C(=O)Nc2ccc3ccccc3c2)n1	-0.8%	2.82µM*	4.47µM*
COc1ccc(NC(=O)Nc2ccccc2C(N)=O)cc1	8.91µM*	-9.9%	2.6%
CN1/C(=C/C=N/NC(=O)c2ccc([N+](=O)[O-])cc2)C(C)(C)c2ccccc21	-11.2%	1.78µM*	2.24µM*
OC(COCc1cccs1)CN1CCN(c2ccccc2Cl)CC1 (stereo not drawn)	2.4%	-22.2%	0.9%
C=C1C(=O)[C@@]23[C@H](O)C[C@@H]4C(C)(C)CC[C@H](O)[C@]4(C)[C@@H]2C[C@H](O)[C@@H]1[C@H]3O	0.2%	2.51µM*	3.16µM*
O=C(Nc1nnc(-c2ccncc2)o1)c1ccccc1	-4.1%	3.16µM*	5.01µM*
CC(C)(C)NC(=O)NCc1cccnc1	x	-14.1%	-6.6%
CC1CCN(Cc2nnnn2CCCC(=O)N(C)C(C)c2ccccn2)CC1 (stereo not drawn)	x	10.0%	29.8%
O=C(c1cccc(F)c1)N1CCC2(CC1)CN(c1ccccn1)C2	-3.7%	2.6%	7.0%
COc1cccc(/C=N/n2c(C3CCCCC3)n[nH]c2=S)c1OC	x	3.16µM*	7.08µM*
Cc1cc(N2CCN(c3ccc(C(F)(F)F)cc3[N+](=O)[O-])CC2)c2ccccc2n1	x	-43.5%	u
CSc1cccc(NC(=S)N(CCCN2CCCC(C)C2)Cc2cccs2)c1 (stereo not drawn)	-0.1%	11.2µM*	27.4%[10 µM]
CC(C)(C)C(=O)Cn1c(=N)n(Cc2ccccc2)c2ccccc21	0.3%	u	-8.8%
O=C(CCn1c(=O)c2ccccc2n(Cc2ccccc2)c1=O)NC1CCN(Cc2ccccc2)CC1	x	0.112µM*	-4.1%
Cc1ccc(COc2ccccc2C(=S)N2CCCC2)cc1	-1.7%	15.8µM*	u
O=C(c1cc(-c2ccco2)on1)N1CCOCC1	-3.3%	-5.9%	-8.7%
O=c1c2nc(Br)n([C@@H]3O[C@@H]4CO[P@@](O)(=S)O[C@H]4[C@H]3O)c2nc2[nH]c(-c3ccccc3)cn12	x	1.0%	-10.0%
Clc1ccc(-c2cnc3n2CCC3)cc1	-2.0%	17.8µM*	-6.1%
C[C@]12CCC(=O)C=C1CC[C@@H]1[C@@H]2[C@@H](O)C[C@@]2(C)[C@H]1CC[C@]2(O)C(=O)COP(=O)(O)O	x	-2.2%	5.3%
CCc1ccc(OCC(=O)NC(NC(=S)Nc2ccccc2C)C(Cl)(Cl)Cl)cc1 (stereo not drawn)	-0.4%	6.31µM*	5.01µM*
CCc1cccc(NC(=S)Nc2ccc(CN3CCOCC3)cc2)c1	-0.4%	11.2µM*	20µM*
COc1cc2c(cc1OC)CN(c1nc(CN3CCCCC3)nc3sc4c(c13)CCCC4)CC2	0.0%	11.2µM*	u
SMILES	Luc counter	RORg inh	Gal4-VP16 FLuc
CCn1c(-c2cccc(Cl)c2)n[nH]c1=S	-2.7%	6.31µM*	11.2µM*
COC(=O)C/C=C1\c2ccccc2[C@H](OC)[C@H]1C	x	5.9%[10 µM]	-10.3%[10 µM]
COc1ccc(-c2csc(CCn3nc(C)cc3C)n2)cc1OC	1.4%	16.2%	-0.9%
CC(C)C(OC(=O)CN1C(=O)c2ccccc2C1=O)C(=O)NC1CCCCC1 (stereo not drawn)	x	-7.5%	-6.2%
O=C(COC(=O)CCCN=C1NS(=O)(=O)c2ccccc21)NC(=O)NC1CCCC1	-0.4%	28.9%	-5.5%
S=C(NCCCN1CCOCC1)Nc1cccc(-c2nnc3n2CCCCC3)c1	-0.7%	-16.7%	-4.8%
COc1ccc(NC(=S)NC(=O)c2csnn2)cc1	x	u	25.7%
O=S(=O)(Nc1nc2ccccc2s1)c1cc(F)ccc1F	x	38.2%	6.8%
O=C(Nc1ccc(S(=O)(=O)NCc2ccccc2)cc1)c1ccc(Br)o1	-1.9%	u	-5.3%
Cc1nc2ccc(S(=O)(=O)c3ccc4nc(C)[nH]c4c3)cc2[nH]1	1.4%	18.2%	-1.7%
COc1ccccc1CN1CC2(CCN(C(=O)c3ccncc3)CC2)C1	-0.5%	-0.7%	10.5%
COc1cccc(C(=O)Nc2nnc(SCC(=O)NC3CCCC3)s2)c1	x	u	-29.1%
COc1cc2ncnc(NCc3ccc(F)cc3)c2cc1OC	x	-14.6%	3.6%
O=C(C1CCN(S(=O)(=O)c2ccccc2)CC1)N1CCN(Cc2ccccc2)CC1	x	4.7%	-5.7%
O=C1c2ccccc2C(=O)N1n1cccc1	0.1%	-4.2%	-24.0%
O=C(NC(=S)Nc1ccc(N2CCOCC2)cc1)c1ccc2c(c1)OCCO2	-1.0%	8.91µM*	u
Cc1cc(N2CCC(C)CC2)nc(-c2ccccc2O)n1	x	6.7%	-4.8%
Cc1ccc2nsnc2c1NC(=O)c1ccc2c(c1)OCCO2	-6.0%	0.0%	-2.8%
CC(=O)CCS(=O)(=O)c1ccc(Oc2ccc(S(=O)(=O)CCC(C)=O)cc2)cc1	6.0%	8.91µM*	u
CNc1ccncc1S(=O)(=O)NC	1.4%	5.4%	-19.0%
CNC(=S)NNc1ccccc1[N+](=O)[O-]	-3.4%	15.8µM*	6.0%
Cc1ccc(S(=O)(=O)NCCC(=O)NC2CC2)cc1	x	1.5%	3.8%
S=C(S)NCCN1CCNCC1	-6.2%[7.66 µM]	x	x
COc1ccc(NC(=O)c2ccc(CNc3c(N4CCCC4)c(=O)c3=O)cc2)cc1Cl	x	28.6%	-5.1%
Cc1ccc(-c2nnc(SCC(=O)NC3CC3)n2N)cc1	x	7.6%	-5.5%
SMILES	Luc counter	RORg inh	Gal4-VP16 FLuc
CCOc1ccc(NC(=S)Nc2cc(-c3ccccc3)[nH]n2)cc1	1.8%	1.78µM*	3.55µM*
CCOc1ccc(-n2nc3cc(C)c(N)cc3n2)cc1	x	10µM*	-27.3%
NOCc1ccccc1	x	-10.7%	-12.4%
CNCc1ccccc1Sc1cccc(O)c1	-5.2%	0.4%	-7.8%
CCOc1ccc(S(=O)(=O)N2CCC(C(=O)NC3CC3)CC2)cc1C	x	1.0%	2.2%
O=C(COC(=O)c1ccccn1)Nc1nc(-c2cccc([N+](=O)[O-])c2)cs1	x	12.6µM*	35.5µM*
FC(F)(F)c1cc(Oc2ccccc2)nc(-c2ccccn2)n1	-0.2%	u	-14.0%
CCN1C(=O)C=CC1=O	-3.0%	x	x
O=S(=O)(Nc1cc(O)cc2cccnc12)c1ccc(Br)s1	x	7.94µM*	6.31µM*
COC(=O)CSc1nc(NC(C)(C)C)nc(N(C)C)n1	-0.5%	-0.8%	-15.4%
C=C(C)COc1ccc(C2NC(=O)c3ccccc3O2)cc1OCC (stereo not drawn)	x	0.8%	8.9%
COc1ccc(-n2nc(C(=O)NCC(=O)Nc3cccc(Cl)c3)c3ccccc3c2=O)cc1	x	0.0%	-7.5%
CCOc1ccc(NC(=S)Nc2ccccc2C2(C)CC2)cc1	-0.7%	7.94µM*	u
CCOC(=O)Cc1csc(NS(=O)(=O)c2ccc(SC)cc2)n1	2.2%	-24.1%	2.8%
CN1CCN(C(=O)C2CCCN(S(=O)(=O)c3ccc(Cl)cc3)C2)CC1 (stereo not drawn)	x	24.5%	-11.7%
COc1ccc2[nH]c(=O)c(CN(c3ccc(C)c(C)c3)S(C)(=O)=O)cc2c1	-1.0%	43.3%	4.0%
